# The list is not random: actives were taken first. Their share in the collection is about 3.8%.
# FGF22 binding: shifts melting point of recombinant human FGF22. recombinant FGF22 thermal shift, SYPRO orange fluorescence; percent of sucrose octasulfate shift, DMSO zero. activity (Tm shift, normalised), % at 9.99 µM. 1.5% of 340,000 active. AID 651658;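 active = mean Tm shift, scaled 0 neutral to 100 positive control, at about 1.3% or above, every replicate too, limit read from the data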
# Target sequence (Q9HCT0 whole entry, looked up): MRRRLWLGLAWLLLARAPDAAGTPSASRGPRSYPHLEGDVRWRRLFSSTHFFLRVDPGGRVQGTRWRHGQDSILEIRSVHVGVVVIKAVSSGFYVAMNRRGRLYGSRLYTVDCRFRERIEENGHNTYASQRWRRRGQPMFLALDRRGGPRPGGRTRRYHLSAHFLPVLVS
# KLK7 zymogen act: activators of human kallikrein-7 zymogen. activation, % at 7 µM. P49862. 0.9% of 370,000 active. purified proKLK7, EDANS-DABCYL substrate fluorescence; 100% is mature enzyme control, 0% vehicle;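 active = activation above the mean of all tested compounds plus 3 SD, computed per campaign excluding outliers beyond control limits, cut at about 13% in these data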
# Target sequence (P49862 whole entry, looked up): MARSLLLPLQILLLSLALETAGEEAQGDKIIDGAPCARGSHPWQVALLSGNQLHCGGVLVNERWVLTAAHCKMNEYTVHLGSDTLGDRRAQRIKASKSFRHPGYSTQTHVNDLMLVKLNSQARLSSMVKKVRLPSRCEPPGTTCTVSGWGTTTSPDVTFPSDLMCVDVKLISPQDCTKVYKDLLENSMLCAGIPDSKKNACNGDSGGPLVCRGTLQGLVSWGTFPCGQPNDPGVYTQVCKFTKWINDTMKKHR
# rRNA inh HTS: inhibitors of bacterial rRNA selective over humanized ribosomes; E. coli WT GFP vs humanized-ribosome RFP mutants, fluorescence, 24 h; hits give low values; DMSO median 0, no signal -100; GFP signal change (wild-type ribosome), % (no concentration beside the values); 1.6% of 350,000 active; AID 720706;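 active = significant combined selectivity score with lowered wild-type GFP, culture density cut under 30%, mutant RFP and density less affected; inactive = any of these conditions unmet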
# ADAM10 inh: inhibits human ADAM10. O14672. recombinant ADAM10, EDANS/DABCYL FRET peptide cleavage, 3 h. inhibition, % at 7 µM. 0.62% of 370,000 active. AID 720582;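 active = inhibition above a per-campaign cutoff equal to the mean of compounds falling between control-based bounds plus 3 SD, cut at about 20% in these data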
# ADAM17 inh: inhibitors of human ADAM17; P78536; recombinant ADAM17, EDANS/DABCYL FRET peptide cleavage; inhibition, % at 6.95 µM; 0.83% of 370,000 active;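 active = inhibition above the mean of compounds lying between control limits plus 3 SD, set per campaign, cut at about 8.5% in these data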
# ADAM10 ctr: counter-screen for ADAM17 exosite inhibitors: inhibitors of human ADAM10; shares compounds with ADAM17 inh; recombinant ADAM10, EDANS/DABCYL FRET peptide cleavage, 3 h; inhibition, % at 6.95 µM; 47% of 2,900 active; AID 743256;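 active = mean inhibition over the triplicate runs exceeds the activity threshold set in the earlier primary screen, cut at about 20% in these data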
# ADAM17 confirm: human ADAM17 inhibition, confirmation | AID 743257 | inhibition, % at 6.95 µM | recombinant ADAM17, EDANS/DABCYL QFRET peptide cleavage | 65% of 2,900 active | shares compounds with ADAM17 inh;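 active = mean inhibition across replicates above the hit cutoff set in the primary screen, cut at about 8.5% in these data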
# Hits are given with their value; n = inactive; x = not tested or not shown.
SMILES,FGF22 binding,KLK7 zymogen act,rRNA inh HTS,ADAM10 inh,ADAM17 inh,ADAM10 ctr,ADAM17 confirm
CC(C)(C)C1CCC(OC(=O)C[N+]2(C)CCCC2)CC1 (centres undefined),n,n,n,n,n,x,x
CN(c1ccc(OCC(=O)OCC(=O)c2c(N)n(C)c(=O)n(C)c2=O)cc1)S(=O)(=O)c1ccc2ccccc2c1,n,n,n,n,9.3,23.4,10.5
O=C(COC(=O)c1ccco1)Nc1ccc2c(c1)OCO2,x,n,n,n,9.6,n,n
COc1ccc2nc(C)cc(SCC(=O)Nc3c(C)cc(C)cc3C)c2c1,x,n,x,n,n,x,x
COc1ccc(NC(=O)Nc2ccc3c(c2)C(=O)N([C@H](C)CO)C[C@H](C)[C@@H](CN(C)Cc2ccccc2)O3)cc1,n,x,n,x,x,x,x
CCN(CC)C(=O)c1nc[nH]c1C(=O)N(CC)CC,n,n,n,n,9.2,n,n
Nc1ncc2c(n1)-c1cc(Cl)ccc1SC2,n,n,n,n,10,n,n
Cc1ccc(C2=NN(S(=O)(=O)c3ccccc3)C(c3ccccc3O)C2)cc1 (centres undefined),44,n,n,n,8.9,42,23
O=C1[C@H]2[C@@H](c3ccc(C(F)(F)F)cc3)N[C@]3(CCCN(Cc4ccc(F)cc4)C3=O)[C@H]2C(=O)N1Cc1ccccc1,n,n,n,n,8.9,23.9,12.7
CCOC(=O)C1=C(O)/C(=C/c2ccc(-c3ccccc3C(=O)O)o2)SC1=Nc1ccc(OC)cc1,x,n,x,n,9.5,n,8.8
CN(c1ccccc1)S(=O)(=O)c1cccc(NC(=O)COC(=O)C2CCCCC2)c1,n,n,n,n,8.8,32,14
Fc1ccc(CN2[C@@H]3CN(CC(F)(F)F)C[C@H]2C3c2ccc(Br)cc2)cc1 (some centres undefined),x,x,n,x,x,x,x
CN(C)c1cccc(C(=O)OCc2cc(=O)oc3cc(O)ccc23)c1,x,n,x,n,n,x,x
COc1ccc(C2C(C#N)=C(N)Nc3onc(C(C)(C)C)c32)c(OC)c1 (centres undefined),x,n,x,n,8.7,n,n
C[C@@H]1CCCCO[C@@H](CN(C)C(=O)Nc2cccc3ccccc23)[C@H](C)CN([C@@H](C)CO)C(=O)c2cc(NS(=O)(=O)c3cn(C)cn3)ccc2O1,n,x,n,x,x,x,x
CC(C)NC(=O)NCC[C@H]1CC[C@@H](NS(=O)(=O)c2ccccc2)[C@H](CO)O1,x,x,n,x,x,x,x
C[C@@H]1CN([C@@H](C)CO)C(=O)c2cccc(NC(=O)C3CC3)c2O[C@@H]1CN(C)C(=O)Nc1cccc2ccccc12,n,x,n,x,x,x,x
CCOC(=O)c1c(C)[nH]c(N=Nc2cccc(C)c2)c1C,x,n,x,n,9.7,24,14
Cc1noc(C)c1NC(=O)N(C)C[C@@H]1Oc2ccc(NC(=O)NC3CCCCC3)cc2C(=O)N([C@H](C)CO)C[C@H]1C,n,x,n,x,x,x,x
Clc1ccc(-n2c(SCc3cccc4ccccc34)nnc2-c2ccccn2)cc1,x,n,x,n,11,27,14
CN(C)c1ccc(N=Nc2ccccc2C(=O)OCC(=O)N2CCCCCC2)cc1,x,n,x,n,13,n,8.7
Cc1cc(Cl)ccc1C(O)c1ncc(-c2cccc(C(F)(F)F)c2)[nH]1 (centres undefined),n,n,n,n,9.2,40.0,18.4
O=C(NCCSc1ccc(Br)cc1)c1ccccc1,x,n,n,n,n,x,x
CC(C)C1Nc2c(O)cc(Cl)c([N+](=O)[O-])c2C2C=CCC21 (centres undefined),n,n,n,n,14.7,20.7,14.0
OCCCn1c(C2CCCN2c2nc(-c3ccc(F)cc3)cs2)nc2cc(Cl)c(Cl)cc21 (centres undefined),n,n,n,n,9.5,n,11
SMILES,FGF22 binding,KLK7 zymogen act,rRNA inh HTS,ADAM10 inh,ADAM17 inh,ADAM10 ctr,ADAM17 confirm
CC(C)(C)c1ccc(-c2nnc(SCC(=O)Nc3ccc(S(=O)(=O)Nc4nccs4)cc3)n2Cc2ccco2)cc1,x,n,x,n,9.6,23,13
CC(C)[C@H](C)NC(=O)N(C)C[C@H]1OCc2ccccc2-c2c(n(C)c3ccccc23)C(=O)N([C@H](C)CO)C[C@@H]1C,x,x,n,x,x,x,x
O=C(C[C@@H]1C[C@H]2c3cc(NC(=O)NC4CCCC4)ccc3O[C@H]2[C@@H](CO)O1)NC1CCCC1,n,x,n,x,x,x,x
O=C(c1ccccc1)N1N=C(c2ccccc2)CC1c1ccccc1O (centres undefined),n,n,n,n,11,n,10
COCCNC(=O)C[C@H]1CC[C@@H]2[C@H](COC[C@@H](O)CN2C(=O)Nc2ccc3c(c2)OCO3)O1,n,x,n,x,x,x,x
CO[C@@H]1CN(C)C(=O)c2ccc(NC(=O)c3cnccn3)cc2OC[C@H](C)N(CC2CC2)C[C@@H]1C,n,x,n,x,x,x,x
O=C(C[C@H]1CC[C@H](NC(=O)Nc2cccc(F)c2)[C@H](CO)O1)NCC1CC1,n,x,n,x,x,x,x
CC(=O)Nc1ccc(NC(=O)C(C)OC(=O)C23CC4CC(CC(Cl)(C4)C2)C3)cc1 (centres undefined),n,n,-25.9,n,9.9,n,n
Cc1[nH]c2ccccc2c1CCNC(=O)c1ccc2nccnc2c1,n,n,n,n,n,x,x
C[C@H](CO)N1C[C@H](C)[C@@H](CN(C)C(=O)Nc2ccc3c(c2)OCO3)Oc2ccc(NC(=O)Nc3ccc(C(F)(F)F)cc3)cc2C1=O,n,n,n,n,10.5,20.6,14.8
COC(=O)c1cccc(N(C(=O)CNC(=O)c2ccco2)C(C(=O)NC2CCCC2)c2ccco2)c1 (centres undefined),x,n,x,n,8.8,n,n
N#C[C@@H]1[C@H](c2ccccc2-c2cccc(F)c2)[C@@H](CO)N1C(=O)NC1CCCCC1,x,x,n,x,x,x,x
OCOCCCn1c(C2CCCN2c2nc(-c3ccc(F)cc3)cs2)nc2cc(Cl)c(N3CCCCC3)cc21 (centres undefined),n,n,n,n,10,n,8.7
CC(=O)Nc1ccc2c(c1)CC(=O)N(C)C[C@@H](C)[C@@H](CN(C)C(=O)OC(C)(C)C)O2,x,x,n,x,x,x,x
O=C(/C=C/c1cccc([N+](=O)[O-])c1)NCCSCc1cccc(Cl)c1,x,n,x,n,12.6,21.8,12.1
CCCN(C)C[C@H]1OCCCC[C@@H](C)Oc2ccc(NC(=O)c3ccccc3)cc2C(=O)N([C@@H](C)CO)C[C@H]1C,x,x,n,x,x,x,x
COc1ccc(C(O)c2nc(-c3cccc(F)c3)cs2)cc1 (centres undefined),n,n,n,n,9.9,n,n
